Reference: PubChem BioAssay (NCI)
About 83,000 compounds went through this panel and 20% of them were active in at least one assay; those are over-represented in the sample as a whole.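 Testing used 96-well plates and a 48-hour single-concentration exposure. Example: -40 means 40% of the starting cells died.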 Calls of active or inactive are those of the source. How the source made its calls: active means growth percent below 10; inactive means the rest.

Legend:
Test in all cases: NCI-60 one-dose screen, 48 h (100 = growth as untreated, 0 = no growth, -100 = all killed)
Conditions in all cases: 10 µM unless noted
[1] = system: BT-549 breast
[2] = system: MDA-MB-435 melanoma
[3] = system: SW-620 colon
[4] = system: MCF7 breast
[5] = system: HCT-116 colon
[6] = system: HCC-2998 colon
[7] = system: KM12 colon

Measured: growth

C[C@H](Oc1cc(-c2cnn(C3CCNCC3)c2)cnc1N)c1c(Cl)ccc(F)c1Cl
inactive: [1] 75.7% | [2] 66.1% | [3] 79.5% | [4] 37.6% | [5] 31.9% | [6] 66% | [7] 50.6%

CC(C)(C)c1ccc2oc(=O)n(SC(Cl)(Cl)Cl)c2c1
inactive: [1] 98.2% | [2] 107% | [3] 76.5% | [4] 86.4% | [5] 103% | [6] 96.5% | [7] 95.2%

CC(=O)OCC1SC(OC(C)=O)C(NC(=O)/C=C/CCl)C(OC(C)=O)C1OC(C)=O (stereo unspecified)
inactive: [1] 105% | [2] 101% | [3] 107% | [4] 85.8% | [5] 101% | [6] 104% | [7] 102%

CCOC(=O)c1sc(/N=C2\NC(=O)/C(=C/c3ccc(N4CCN(C)CC4)cc3)S2)nc1C
inactive: [1] 95% | [2] 106% | [3] 120% | [4] 84% | [5] 103% | [6] 94.7% | [7] 95.4%

Cc1ccc(SC2c3ccc(C)cc3Oc3nc(N)c(C#N)c(N)c32)cc1 (stereo unspecified)
inactive: [1] 78.9% | [2] 91.6% | [3] 64.6% | [5] 81.7% | [6] 103% | [7] 96.8%
active: [4] 5.14%

COc1ccc2nc3nc4ccc[nH]c4cc3c2c1
active: [4] 5.69%
inactive: [1] 84.1% | [2] 101% | [3] 95.7% | [5] 104% | [6] 101% | [7] 52.1%

N#Cc1c(-c2ccc(Cl)cc2)cc(-c2cc3ccccc3o2)nc1SCC(=O)c1ccc(Cl)cc1
inactive: [1] 112% | [2] 104% | [3] 94.2% | [4] 112% | [5] 94.1% | [6] 102% | [7] 94.9%

C=C1C(=O)O[C@H]2[C@H]1CC/C(COC(=O)c1cccnc1N)=C\CC[C@@]1(C)O[C@@H]21
inactive: [6] 35.3% | [7] 13.4%
active: [1] -37.2% | [2] -4.17% | [3] 4.05% | [4] 7.98% | [5] 3.94%

CCCCCCC/C=C/[C@H]1O[C@]23C(=O)C[C@@]4(C[C@@H](OC5OC(CO)C(O)C(O)C5O)C[C@@H]4[C@H]2C=C1C)OC3=O (stereo partly specified)
inactive: [4] 14.4% | [6] 31.3% | [7] 28.6%
active: [1] -0.665% | [2] 3.95% | [3] 9.92% | [5] 1.7%

Cc1c(Cl)cccc1NC(=O)c1sc2nc3c(cc2c1N)CCCCCC3
inactive: [1] 11.2% | [3] 21.4% | [4] 15.1% | [6] 52.2% | [7] 19.1%
active: [2] -19.5% | [5] 5.07%

CC(=O)Nc1ccc2c(c1)Cc1cc(F)ccc1-2
inactive: [1] 93.8% | [2] 107% | [3] 105% | [4] 82.2% | [5] 102% | [6] 94.3% | [7] 95.6%

COc1cc(C2=NNC(c3ccc(N(C)C)cc3)C2)cc(OC)c1OC (stereo unspecified)
active: [5] 9.9% | [6] 7.82%
inactive: [1] 35.1% | [2] 19% | [3] 20% | [4] 20.2% | [7] 14.4%

CC1CCCN(CCCCCOc2ccc3oc4ccccc4c(=O)c3c2)C1 (stereo unspecified)
inactive: [1] 74.3% | [2] 46% | [3] 70.1% | [4] 63.1% | [5] 52.7% | [6] 85.3% | [7] 64.3%

O=C(O)C(C(=O)O)c1cccc2ccccc12
inactive: [1] 102% | [2] 102% | [3] 99.1% | [4] 98.1% | [5] 102% | [6] 104% | [7] 109%

COc1ccccc1-c1ccc2nc(NC(=O)Nc3cc(C(F)(F)F)cc(C(F)(F)F)c3)sc2c1
active: [4] 4.1% | [5] 4.85% | [7] 3.63%
inactive: [1] 13.2% | [2] 10.9% | [3] 11.9% | [6] 11.8%

COc1cc(NCC(=O)Nc2cc(Nc3cccc(C(F)(F)F)c3)ncn2)c(Cl)c(OC)c1Cl
inactive: [1] 88.9% | [2] 102% | [3] 104% | [4] 85.8% | [5] 87.4% | [6] 103% | [7] 92.3%

COc1ccc(/C=C/C(=O)C(CC2CCC2)C(=O)/C=C/c2ccc(OC)c(OC)c2)cc1OC
active: [1] -23.5% | [2] -11.5% | [3] -26.3% | [4] 6.93% | [5] -75.8% | [6] -80.6% | [7] -33.5%

COc1cc(-c2csc(NC(=O)Nc3cc(Cl)cc(Cl)c3)n2)cc(OC)c1OC
active: [3] -26.4% | [4] 8.04% | [5] -28.9%
inactive: [1] 11.5% | [2] 27.1% | [6] 70.8% | [7] 18.5%

COc1ccc(/C=C(/C(=O)N2CCCC2)c2cc(OC)c(OC)c(OC)c2)cc1
active: [2] -18.3%
inactive: [1] 61.1% | [3] 22.1% | [4] 24.8% | [5] 23.8% | [6] 80.1% | [7] 31.9%

CCCn1c2cc(OCc3cn(-c4ccc(Br)cc4)nn3)ccc2c2ccnc(C)c21
inactive: [1] 90.2% | [2] 85.4% | [3] 47.4% | [4] 62.4% | [5] 54.7% | [6] 83.4% | [7] 67.6%

CCCCn1c(=O)c(/C=C/C(=O)/C=C/c2ccc(O)c(OC)c2)cc2ccc(Cl)cc21
active: [2] 2.81% | [5] -55.5% | [7] 6.78%
inactive: [1] 11.4% | [3] 16.1% | [4] 46.3% | [6] 33.3%

CC(=O)c1c(OCC#N)ccc2c(C)cc(=O)oc12
inactive: [1] 118% | [2] 107% | [3] 96.8% | [4] 99.2% | [5] 101% | [6] 109% | [7] 107%

CC(C)NS(=O)(=O)c1cccc(-c2ccc3c(=O)n(CCCN)c4c(c3c2)C(=O)c2ccccc2-4)c1
inactive: [1] 99.8% | [2] 107% | [3] 92.4% | [4] 101% | [5] 96.6% | [6] 105% | [7] 98.9%

N#Cc1ccc(C2C3=C(CCCC3=O)OC3=C2C(=O)c2ccccc2C3=O)cc1 (stereo unspecified)
inactive: [1] 91.9% | [3] 49.3% | [6] 104% | [7] 89.8%
active: [2] -77% | [4] 0.491% | [5] 6.16%

COc1ccc(Nc2cc(NC(=O)CNc3cc(OC)c(Cl)c(OC)c3Cl)ncn2)cc1
inactive: [1] 83.2% | [2] 74% | [3] 96.3% | [4] 71.7% | [5] 69.9% | [6] 95.5% | [7] 81.5%

Cc1[nH]c2ncnc(Oc3ccc(NC(=O)Nc4ccc(Cl)c(C(F)(F)F)c4)cc3)c2c1C
inactive: [1] 79.4% | [2] 45.4% | [3] 77.9% | [4] 31.6% | [5] 42.4% | [6] 60.5% | [7] 27.3%

O=C1CCc2ccccc2N1
inactive: [1] 107% | [2] 97.6% | [3] 102% | [4] 96.6% | [5] 101% | [6] 84.8% | [7] 96.6%

CCc1n(Cc2ccc3ccccc3c2)c2ccccc2[n+]1Cc1ccc2ccccc2c1
inactive: [1] 58.7% | [2] 46.7% | [3] 77.1% | [4] 49.6% | [5] 51.5% | [6] 58% | [7] 39.6%

Nc1ccc(C2=NN(C(=O)c3cc(-c4ccc(Cl)cc4)nc4ccccc34)C(c3ccc(Cl)cc3)C2)cc1 (stereo unspecified)
inactive: [1] 52.3% | [3] 29.6% | [4] 14.8% | [5] 23% | [6] 62.9% | [7] 27.5%
active: [2] -23.1%

CCCCc1nc(Cl)c(C2CC(c3ccc(Cl)cc3)=NN2c2cc(Cl)cc(Cl)c2)[nH]1 (stereo unspecified)
inactive: [1] 72% | [2] 83.2% | [3] 16.8% | [4] 85.1% | [5] 63.9% | [6] 102% | [7] 89%

N#Cc1c(NC(=O)c2cccs2)[n+]([O-])c2cc(C(F)(F)F)ccc2[n+]1[O-]
inactive: [1] 93.9% | [2] 106% | [3] 89% | [4] 98.7% | [5] 95.2% | [6] 99.2% | [7] 108%

O=C1C(=O)c2c(nc3ccc(Br)cn23)-c2ccccc21
active: [1] -86.8% | [2] -94% | [3] -79.6% | [4] -54.1% | [5] -88.9% | [6] -82.5% | [7] -41.5%

COc1ccc2oc(=O)cc(-c3c(C#N)c(N)n4nc(N)c(C#N)c4c3C#N)c2c1
inactive: [1] 89.3% | [2] 113% | [3] 98% | [4] 105% | [5] 108% | [6] 96.6% | [7] 99%
